Test results reported in PubChem BioAssay (NCATS).
Inconclusive results are not listed. Values without a mark were called inactive. Active and inactive are the calls of the source. The call rests on the fitted dose curve; in most records, active means well fitted curve in the direction sought with a large enough effect; inconclusive means small, poorly fitted or top-dose-only effect, or another doubt; inactive means no such curve, though single readings can be large; an effect the other way counts as inactive or inconclusive.

Tested on: not listed separately
Experiment: Confirmatory screen GU Rhodamine qHTS for Zika virus inhibitors qHTS (AID 1347157); further: nearly all actives have a fitted effect of over 70% in size
Conditions: purified enzyme assay, Rhodamine110 substrate fluorescence, 15 min
Procedure, shortened: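 Percent inhibition came from the 15-min rise in Rhodamine110 fluorescence (1.5 microM substrate, ~15% conversion), normalized to no-inhibitor and no-enzyme wells and Hill-fitted. Unlinked protease, 25 nM, pH 8.0 Tris buffer; compounds up to 114 microM, 15-min preincubation.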
Potency means the concentration at half of the fitted maximal effect.

Row | Compound | Potency
1 | CN(C)CC(=O)N1CCC(c2ccc(NC(=O)c3ncc(C#N)[nH]3)c(C3=CCCCC3)c2)CC1 | 12.4 µM (active)
2 | CC(C)c1cc(C(C)C)c(CC(=O)NS(=O)(=O)Oc2c(C(C)C)cccc2C(C)C)c(C(C)C)c1 | 2.21 µM (active)
3 | O=c1c(O)c(-c2ccc(O)c(O)c2)oc2cc(O)ccc12 | 44.7 µM (active)

Tested on: not listed separately
Experiment: ZIKV-mCherry secondary qHTS for Zika virus inhibitors (AID 1347158); on activity change, negative = inhibition: top concentration of the series differs between compounds
Conditions: Vero cells, ZIKV-mCherry infection imaging, 48-72 h; series mostly up to 49.2 µM; activity change, negative = inhibition: at the top concentration
From the text: Assay Submitters (PI): Avindra Nath, Ph.D., National Institute of Neurological Disorders and Stroke (NINDS), Bethesda, MD Radhakrishnan Padmanabhan, Ph.D., Georgetown University (GU), Washington D.C. Zika Virus causes congenital defects, including microcephaly and is associated with Guillain-Barre syndrome, eningoencephalitis and myelitis in infected adult. […] Using a target-based approach, we hope to establish a screening paradigm to uncover novel, cell-active NS2B-NS3 protease (Zika Virus) specific inhibitors from NCATS' collection of small molecules using qHTS. […] Four assay panel was created to identify potential Zika Virus inhibitors. Namely, (1) GU unlinked NS2B-NS3 AMC tagged protease qHTS, (2) GU unlinked NS2B-NS3 Rhodamine tagged protease qHTS, (3) NINDS linked NS2B-NS3 AMC tagged protease qHTS, (4) NINDS linked NS2B-NS3 Rhodamine tagged protease qHTS. Active compounds were re-acquired and re-screened to confirm inhibition. Inhibitors were further screened against various confirmatory and counterscreens in dose response format. […] A DAPI (mCherry counterscreen) which determine Vero cell toxicity was used to exclude false positive compounds. […] Early Translation Branch (ETB) National Center for Advancing Translational Sciences (NCATS), Rockville, MD National Institute of Health (NIH), Bethesda, Maryland
384 well ZIKV-mCherry Assay: We have developed a new orthogonal imaging assay in 384-well plate format, which uses recombinant virus ZIKV-mCherry in Vero cells. Briefly, 30 microL of Vero cells derived from a green monkey cell line, were dispensed by Multidrop Dispenser into a clear solid bottom black 384 well plate (ultracarrier, Perkin Elmer LifeSciences) at a concentration of 5,000 cells per well. The plate was incubated overnight in a CO2 incubator at 37 degrees C. Compounds were delivered as a 126 nL DMSO solution by Kalypsys pintool transfer. Following compound transfer, 10 microL of ZIKV-mCherry was added at an MOI of 1 and incubated in a CO2 incubator for 48-72 hrs at 37 degrees C. After sufficient incubation of infected cells in test plates, 8 microL of 32% PFA was dispensed into assay plates to fix cells and incubated for 20 min at room temperature. Plates were washed 3 times with PBS using BioTek EL406 microplate washer/dispenser. After washing, 30 microL of PBS with 0.01% TX-100 containing Hoechst dye was dispensed into the each well of the plates for nuclear staining. 384-well plates were imaged on an automated, widefield high content imager (INCell 2200, GE Healthcare) using a 10x/0.45 NA lens and standard DAPI (nuclear stain) and mCherry (cy5) excitation and emission filters. The TIFFs were quantitated using the canned Multi Target Analysis protocol (GE Investigator Workstation software v3.7.2). Briefly, nuclei from the DAPI channel were identified using top hat segmentation and a sensitivity setting of 96 and minimum size area of 35 microm2. A recombinant Zika viral infection was monitored in the Cy5 channel (cells) using a 2 microm collar dilation from the nuclear bitmap. mCherry objects with an average nuclear RFU intensity above 450 (3 stdev above mean negative control wells) were considered "mcherry positive" and data was analyzed by percent infection rate.

Row | Compound | activity change, negative = inhibition | Potency
4 | CCCCCCCCc1ccc(CCC(N)(CO)CO)cc1 | -54.4% | –
5 | CC(C)c1cc(C(C)C)c(CC(=O)NS(=O)(=O)Oc2c(C(C)C)cccc2C(C)C)c(C(C)C)c1 | – | 3.16 µM (active)
6 | Cc1ccc(-n2[nH]c(C)c(N=Nc3cccc(-c4cccc(C(=O)O)c4)c3O)c2=O)cc1C | 3400% | –
7 | O=c1c(O)c(-c2ccc(O)c(O)c2)oc2cc(O)ccc12 | 6.71% | –
8 | COc1ccc(S(=O)(=O)Nc2cc(-c3c(O)ccc4ccccc34)c(O)c3ccccc23)cc1 | 1100% | –

Tested on: Zika virus NS2B-NS3 protease (unlinked complex)
Experiment: Primary screen GU Rhodamine qHTS for Zika virus inhibitors: Unlinked NS2B-NS3 protease assay (AID 1347159); further: nearly all actives have a fitted effect of over 60% in size; on activity change, negative = inhibition: on the % scale 0 is the no-effect control and ±100 the full control effect
Conditions: Recombinant ZIKV NS2B-NS3 protease, Rhodamine110 substrate fluorescence; series mostly up to 107 µM; activity change, negative = inhibition: at the top concentration
Procedure, shortened: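 Percent inhibition derives from the 15-min fluorescence change (ex 480, em 540 nm), normalized to no-enzyme and no-inhibitor wells. Reactions contained 25 nM NS2B-NS3 complex and 1.5 microM substrate in 10 mM Tris-HCl pH 8.0.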

Row | Compound | activity change, negative = inhibition | Potency
9 | O=C(Nc1ccc(Oc2ccnc3[nH]ccc23)c(F)c1)c1cccn(-c2ccc(F)cc2)c1=O | 21.7% | –
10 | COc1ccc(S(=O)(=O)Nc2cccnc2Nc2ccc(O)cc2)cc1 | 17.6% | –
11 | c1ccc2c(Oc3nc(Nc4ccc(N5CCOCC5)cc4)c4ncn(C5CCCCC5)c4n3)cccc2c1 | 49.5% | –
12 | Cc1ccccc1C(=O)Nc1ccc(C(=O)N2CCCC(O)c3cc(Cl)ccc32)c(C)c1 (stereo unspecified) | 68% | –
13 | CN1CCc2c(c3ccccc3n2Cc2ccc(C(=O)NO)cc2)C1 | -7.84% | –
14 | Cc1coc2c1C(=O)C(=O)c1c-2ccc2c(C)cccc12 | – | 35.5 µM (active)
15 | CCN(CC)Cc1ccc2cc(COC(=O)Nc3ccc(C(=O)NO)cc3)ccc2c1 | 4.95% | –
16 | CS(=O)(=O)N1CCc2c(-c3cnc(N)nc3)nc(N3CCOCC3)nc21 | 6.13% | –
17 | Cn1cc(-c2ccc3ncc(Cc4ccc5ncccc5c4)n3n2)cn1 | -19.6% | –
18 | CC(C)c1cc(C(C)C)c(CC(=O)NS(=O)(=O)Oc2c(C(C)C)cccc2C(C)C)c(C(C)C)c1 | – | 3.16 µM (active)
19 | C=CC(=O)Nc1ccc2ncnc(Nc3ccc(OCc4cccc(F)c4)c(Cl)c3)c2c1 | – | 44.7 µM (active)
20 | Cn1cnc2c(F)c(Nc3ccc(Br)cc3F)c(C(=O)NOCCO)cc21 | 1.92% | –
21 | C[N+]1(C)[C@@H]2C[C@@H](OC(=O)C(O)(c3cccs3)c3cccs3)C[C@H]1[C@@H]1O[C@@H]12 | 7.53% | –
22 | CCOc1cc2c(c(F)c1OCC)C(=N)N(CC(=O)c1cc(N3CCOCC3)c(OC)c(C(C)(C)C)c1)C2 | 171% | –
23 | CCOC(=O)[C@@H](N)Cc1ccc(-c2cc(O[C@H](c3ccc(Cl)cc3-n3ccc(C)n3)C(F)(F)F)nc(N)n2)cc1 | – | 44.7 µM (active)
24 | CC(C)(N)c1ccc(-c2nc3ccccc3nc2-c2ccccc2)cc1 | 100% | –
25 | CC(C)C[C@H](NC(=O)[C@@H](NC(=O)c1cccc(-c2ccccc2)n1)[C@@H](C)O)B(O)O | -7.45% | –
26 | O=C(O)c1ccc(Nc2ncc3c(n2)-c2ccc(Cl)cc2C(c2c(F)cccc2F)=NC3)cc1 | – | 8.91 µM (active)
27 | Nc1ccn(C2CO[C@H](CO)O2)c(=O)n1 (stereo partly specified) | 0.526% | –
28 | CCc1ccc(C(=O)Nc2cc(CN3CCN(C)CC3)cc(C(F)(F)F)c2)cc1C#Cc1cnc2ccnn2c1 | -65% | –
29 | N#Cc1c(C2CCNCC2)cc(-c2c(O)cccc2OCC2CC2)nc1N | 84.8% | –
30 | FC(F)c1nc2ccccc2n1-c1nc(N2CCOCC2)nc(N2CCOCC2)n1 | 11% | –
31 | COc1cc(CCc2cc(NC(=O)c3ccc(N4C[C@@H](C)N[C@@H](C)C4)cc3)n[nH]2)cc(OC)c1 | 93.2% | –
